This is part of a sample that, as a whole, favours compounds with a hit. Of some 83,000 tested, about 20% had one in any assay.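 Assay: single dose, 48 h. Readout: percent growth (0 = no net growth; negative = cell death). Active: <10.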 A number with no mark means an inactive call. Activity calls are given as the source filed them.
Test system: HL-60(TB) leukemia
Experiment: NCI-60 one-dose screen, 48 h (100 = growth as untreated, 0 = no growth, -100 = all killed)
Conditions: 10 µM unless noted

SMILES | growth
O=C(NOC(=O)c1ccccc1)c1ccccc1 | 87.1%
CC(C(C(=O)N1CCCCC1)N1CCCCC1)N1CCCCC1 (stereo not drawn) | 104%
CCOC(=O)c1cc(-c2ccccc2)nc(N)n1 | 101%
CCc1nc(N)nc(N)c1C#CC(C)c1ccc(-c2ccncc2)cc1Cl (stereo not drawn) | -19.9% (active)
Nc1nc(N)c2nc3c(nc2n1)CCCCCCCCCC3 | 33.4%
COc1ccc(-n2cc(-c3ccc(Cl)c(Cl)c3)[nH]c2=O)cc1OC | 179%
COc1ccc2nc(-c3ccc(OC)c(OC)c3)cc(-c3nnc(SCC(=O)Nc4ccc(/C(C)=N\O)cc4)n3-c3ccccc3)c2c1 | 26.3%
Cc1cc(C)nc(NS(=O)(=O)c2ccc(Nc3ccc4c5c(n(CCCN(C)C)c(=O)c4c3)-c3ccccc3C5=O)cc2)n1 | 70.6%
c1ccc2c(-c3nccs3)c[nH]c2c1 | 85.1%
CCN(C(=O)c1cc2ncccc2[nH]1)[C@H]1CCC[C@@H](NCc2cccc(F)c2)C1 | 130%
COc1ccc(NC(=O)CCl)cc1 | 69.8%
C=C1C(=O)O[C@H]2[C@H]1CC/C(COC(=O)N[C@H](Cc1c[nH]c3ccccc13)C(=O)OC)=C\CC[C@@]1(C)O[C@@H]21 | -58% (active)
COc1cccc(/C=C2\Oc3cc(OCCCN4CCCC4)ccc3C2=O)c1OC | 96.3%
O=C(O)COc1ccc(F)cc1 | 94.2%
CCNc1nc(-c2ccc(F)cc2)c(C#N)c(=O)n1C | 85.8%
COc1ccc(C(=O)OC2C(OC3C(O)COC(O[C@H]4C[C@H]5[C@@H]6CC=C7C[C@@H](O)CC[C@]7(C)[C@H]6CC[C@]5(C)[C@H]4[C@H](C)C(=O)CCC(C)C)C3OC(C)=O)OCC(O)C2O)cc1 (stereo partly drawn) | -40.7% (active)
O=S(=O)(NCCNc1nccc(-c2c(-c3ccc(F)c(O)c3)nc3occn23)n1)c1ccccc1 | 63.6%
C=C(CNCCc1ccc(O)cc1)[C@@H]1CC[C@]2(COC3CCCCO3)CC[C@]3(C)[C@H](CC[C@@H]4[C@@]5(C)CCC(N)C(C)(C)[C@@H]5CC[C@]43C)[C@@H]12 (stereo partly drawn) | -75.6% (active)
Cc1ccc2nc(-c3ccc(N=Cc4ccccc4O)cc3)sc2c1 | 77.7%
COc1ccc2c(c1)C(=O)/C(=C/c1cccc(OCC(=O)Nc3nc4c(s3)CCCC4)c1)O2 | -70.8% (active)
Cc1ccc(S(=O)(=O)N/N=C2\CCCc3ccccc32)cc1 | 80.4%

SMILES | growth
Nc1cc(Br)c(-c2nnc(CCC(=O)c3nc4ccccc4[nH]3)o2)c(Br)c1 | 88%
COc1cc(C(=O)OCCCCCCCCCCC[P+](c2ccccc2)(c2ccccc2)c2ccccc2)ccc1O | -56% (active)
CCCCOC(OCCCC)c1ccccc1 | 96.7%
Cc1ccc(Nc2cc(Cl)c([N+](=O)[O-])cc2[N+](=O)[O-])cc1 | 6.39% (active)
O=C1c2ccccc2C(=O)c2c(N=Nc3sc(=O)[nH]c3S)cccc21 | 111%
COc1ccc(/C=c2\c(=O)n(-c3ccccc3)c3nn4c(n23)=NNC42CCCCC2)cc1 | 110%
CC(CN)[C@@H]1CC[C@]2(CO)CC[C@]3(C)[C@H](CC[C@@H]4[C@@]5(C)CCC(NCCO)C(C)(C)[C@@H]5CC[C@]43C)[C@@H]12 (stereo partly drawn) | 60%
COc1ccc(/C=C(\C#N)n2nnc3cc(Cl)ccc32)cc1 | -6.14% (active)
CNC(=O)c1cc(Oc2cccc3nc(Nc4ccc(Oc5ccccc5)cc4)ccc23)ccn1 | 87.1%
FC1(F)CCN(Cc2c[nH]c3cc(Cl)ccc23)C[C@H]1CCc1ccccc1 | 62.1%
Ic1ccccc1I | 94.1%
CCOC(=O)c1c[nH][nH]c1=O | 110%
COc1ncc(-c2ccc3nccc(C#CCN4CCN(S(C)(=O)=O)CC4)c3c2)cc1NS(=O)(=O)c1ccc(F)cc1F | -18.6% (active)
CCOC(=O)c1ccc(N(C=O)CCC(=O)CCl)cc1 | -28.6% (active)
Nc1nc(C(=O)N/N=C/c2ccc(F)cc2)nn1-c1ccc(S(N)(=O)=O)cc1 | 99.5%
CCN(CCO)CC(=O)c1cc(Cl)cc(Cl)c1Cl | 106%
CCN1CCN(c2nc(NNC(=O)c3cccc(OC)c3)nc(N3CCN(C(c4ccccc4)c4ccccc4)CC3)n2)CC1 | 28.4%
CCN1CCN(c2cc(C)nc(NCc3cc(Nc4ccnc5cc(Cl)ccc45)ccc3F)n2)CC1 | 95.7%
COC(=O)c1c2c(c[n+]([O-])c1C)C(=O)C=C(NCc1ccccc1)C2=O | -49.4% (active)
CCCCCCNC(=O)Oc1ccc(/C(=C(\C)c2ccc(OC)cc2)c2ccc(OCCN3CCCCC3)cc2)cc1 | 46.3%
CCNC(=O)Nc1nc2ccc(Oc3ccnc(C(=O)NC)c3)cc2s1 | 94.7%

SMILES | growth
C=C1C(=O)O[C@H]2[C@H]1CC/C(COC(=O)C(=O)c1c[nH]c3ccccc13)=C\CC[C@@]1(C)O[C@@H]21 | -46.5% (active)
COc1cccc(Nc2ncnc3cc(NC(=O)CCl)ccc23)c1 | -49.7% (active)
O=C1Nc2ccccc2/C1=C/c1cn(C(=O)c2ccc(Cl)cc2)c2ccccc12 | 150%
O=C(Nc1ccc2ncnc(Nc3ccc(Oc4cccc(F)c4)c(Cl)c3)c2c1)c1ccc(CNCCO)cc1 | 22.3%
CCCCCCCCO | 93.8%
COc1ccc(C(=O)/C=C/c2cc3ccccc3n3nnnc23)cc1 | 92.1%
O=C(c1nc2ccccc2[nH]1)C1C(c2ccc(F)cc2)C2CC3CCCCC3N2[C@@]12C(=O)Nc1ccc(Cl)cc12 (stereo partly drawn) | 33.2%
COC(=O)[C@@H]1CCCN1C(=O)[C@H]1CCCN1C(=O)[C@@H](Cc1c[nH]c2ccccc12)NC(=S)Nc1cc(C(F)(F)F)cc(C(F)(F)F)c1 | 12.2%
CC(C)c1ccc(C(=O)Nc2nc3ccc(O)cc3s2)cc1 | 14.4%
COc1cc(/C=C/C(=O)c2ccc(F)cc2)ccc1OCCCCOc1cc2c(cc1OC)C(=O)N1CCCC1C=N2 (stereo not drawn) | -32.6% (active)
Cc1cc2c(c(C)c1Cl)C(=O)/C(=C/c1ccco1)O2 | 97.5%
O=[N+]([O-])c1ccc(O)c(-c2nc3ccccc3s2)c1 | 52.8%
Nc1ncnc2c1C(c1ccc([N+](=O)[O-])cc1)c1sc3c(F)cccc3c1O2 (stereo not drawn) | 97.2%
C=CCn1c(SCC(=O)Nc2ccc(C(=O)/C=C/c3ccc(OC)cc3)cc2)nnc1-c1ccccc1 | 88.5%
CCC(=O)Oc1ccc2c(c1)CC[C@@H]1[C@@H]2CC[C@]2(C)C[C@H](OC(=O)CC)C[C@@H]12 | 30.8%
[2H]C([2H])([2H])Oc1ccc(/C=C/C(=O)/C=C(O)/C=C/c2ccc(OC([2H])([2H])[2H])c(OC([2H])([2H])[2H])c2)cc1OC([2H])([2H])[2H] | 54.5%
COc1ccc(-c2cc(-c3ccc(Nc4nc(Nc5ccc(Cl)cc5)nc(Nc5ccc(Cl)cc5)n4)cc3)no2)cc1 | -43.5% (active)
C[C@H]1[C@H](C)CC[C@]2(C(=O)NCC#CCN3CCN(C)CC3)CC[C@]3(C)C(=CC[C@@H]4[C@@]5(C)Cc6c([nH]c7ccccc67)C(C)(C)[C@@H]5CC[C@]43C)[C@H]12 | 63.9%
CN(C)CCCNC(=O)C(c1ccccc1)c1ccccc1 | 106%
CCO/C=N/C1=C(C#N)C(c2ccc(Cl)cc2)c2c(c3ccccc3n(C)c2=O)O1 (stereo not drawn) | 53.4%
Nc1nsc(C(=O)c2ccc(O)cc2)n1 | 92.4%

SMILES | growth
CC1(C)C(=NO)C(C)(C)C1=NO | 113%
Nc1cc(Cl)c(S(N)(=O)=O)cc1S(N)(=O)=O | 104%
O=C(N/N=C/c1ccc(Cl)cc1)c1ccc(C(F)(F)F)nc1Nc1cccc(C(F)(F)F)c1 | -37.2% (active)
Cc1cc(-c2nc3ccccc3s2)ccc1NC(=O)COc1ccc(Cl)cc1 | 99.1%
CCOC(=O)c1cc(C)n(-c2ccc(C(=O)O)cc2)c1C | 86.2%
COc1cnc2c(c1)C(=O)c1c-2n(CCCN2CCCC2)c(=O)c2cc(F)ccc12 | -28.7% (active)
N=C1CCC(=N)c2c1c(O)c1ccccc1c2O | 129%
Cc1c(C2=CCCCC2)c2ccccn2c1C(=O)c1cccc(S(=O)(=O)N2CCOCC2)c1 | 132%
CCN(CC)CCCNCc1cc(-c2ccccc2)nc2ccccc12 | -19.3% (active)
O=C(/C=C/C12c3ccccc3C(c3ccccc31)C1C(=O)NC(=O)C12)c1ccc(Br)cc1 (stereo not drawn) | 2.14% (active)
N=C(N)c1ccc(-c2ccc(-c3ccc(Cl)cc3)o2)o1 | -53.5% (active)
O=C1OC2C(I)C3CC2C1C3c1ccccc1 (stereo not drawn) | 85.7%
CCN1CCN(c2nc(C)cc(N(CCCNc3ccnc4cc(Cl)ccc34)Cc3ccc4c(c3)OCO4)n2)CC1 | -60.4% (active)
Cc1nnc(NC/C=C/c2ccccc2)s1 | 98%
Cc1ccc(S(=O)(=O)NCCCNc2nccc(-c3c(-c4ccccc4)nc4sccn34)n2)cc1 | -13.1% (active)
CCCCC(O)Cn1ncc(C(=O)OCC)c1NC(=O)NCc1ccccc1C(F)(F)F (stereo not drawn) | 76.3%
O=C1NC(SCc2ccc(F)cc2)=N/C1=C/c1cccc(OCc2ccc(Cl)cc2)c1 | 61.5%
COc1cc2c(cc1OC)C(C)N(S(N)(=O)=O)CC2 (stereo not drawn) | 72.2%
Cc1cc(C(C)(C)C)cc(C)c1Br | 108%
CSc1nc(N)c2c(n1)N(C)C=NS2(=O)=O | 124%

From PubChem BioAssay (NCI)
